Giardia killer = Small Molecules that selectively kill Giardia lamblia: qHTS | 340,000 tested, 0.15% active | Giardia lamblia trophozoite viability | activity change, % at 7.66 µM, hits read low; in the data active means activity change below about -80%; inconclusive means between about -30% and that limit;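 further: parasites exposed to compound for two days anaerobically before the ATP read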
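Compounds were tested on trophozoites seeded at 100 cells/well and held 48 hrs at 37 deg C anaerobically. An ATP-based luminescent kit measured the remaining live cells.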
FBPA coupling cs = qHTS Assay for Inhibitors of Fructose-1,6-bisphosphate Aldolase from Giardia Lamblia: Coupling assay counterscreen; coupling enzyme system counterscreen, AmpLite Red fluorescence; activity change, negative = inhibition, % at 58.2 µM, hits read low; 290,000 tested, 0.67% active; in the data active means activity change below about -30%
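Coupling enzymes only (glyceraldehyde-3-phosphate) + compound, at 57.5 uM final, 10 min RT; add substrate/coupling/AmpLite Red mix, 20 min RT; fluorescence ex 525/em 598 nm. Actives flag coupling-system interference.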
Sfp inh = qHTS Assay for Inhibitors of Bacillus subtilis Sfp phosphopantetheinyl transferase (PPTase); 310,000 tested, 3.5% active; Biochemical Sfp PPTase activity, qHTS; 4'-phosphopantetheinyl transferase ffp (Bacillus subtilis), Q9F4F7; AID 1490, 2009; Potency, µM, for inactives: largest response in the series, negative = inhibition, actives largely listed as inhibitors;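 further: the enzyme is Sfp with the accession as filed and its product quenches rhodamine fluorescence; potency means the concentration at half of the fitted maximal effect; 0% = enzyme reaction without inhibitor and -100% = no enzyme wells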
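Reaction rates are the 30-min fluorescence difference (ex 525, em 598 nm) in wells containing 15 nM Sfp, 5 uM rhodamine-CoA and 12.5 uM BHQ-2-YbbR at pH 7.6 with 10 mM MgCl2.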
ELG1 DNA repair = qHTS screen for small molecules that inhibit ELG1-dependent DNA repair in human embryonic kidney (HEK293T) cells expressing luciferase-tagged ELG1. HEK293T ELG1-luciferase reporter, luminescence, 16 h; DNA damage induced by 5-fluorouridine. AID 504467, 2011. 330,000 tested, 2.3% active. Potency, µM (highest dose often 46.1 µM), for the others: at the highest dose activity change, negative = inhibition, usual class: inhibitors; further: potency means the concentration at half of the fitted maximal effect; nearly all actives have a fitted effect of over 55% in size
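Cells (2,000 per well) received 5-fluorouridine plus test compound or DMSO and were incubated 16 hr at 37 °C, 5% CO2. Luciferase activity was read by luminescence 30 min after ONE-Glo addition; signal suppression marked inhibition of damage-induced ELG1 function.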
* = called active by the depositor; ? = inconclusive; / = no result shown. In the library only some 5.5% were active in any assay of this set; here they are far more common. Unless noted, the call rests on the fitted dose curve; in most records, active means well fitted curve in the direction sought with a large enough effect; inconclusive means small, poorly fitted or top-dose-only effect, or another doubt; inactive means no such curve, though single readings can be large; an effect the other way counts as inactive or inconclusive. Unless noted, on the % scale 0 is the no-effect control and ±100 the full control effect.

SMILES | Giardia killer | FBPA coupling cs | Sfp inh | ELG1 DNA repair
Cc1ccc(-c2csc(N3CCN(c4cc5c(cc4Cl)nc(C)n5CCN4CCCCC4)CC3)n2)cc1 | 9.3 | -4.3 | 50.1µM* | -2.0%
COc1ccc(OCC(=O)NC2CCCN(Cc3ccc(Cl)cc3)C2)cc1 (stereo not given) | -17.3 | / | -2.8% | 8.2µM*
CCOc1cccc(NC(=O)c2ccc(S(=O)(=O)N(C)C)cc2)c1 | -12.4 | 0.7 | 18.5% | -13.0%
CN(CCCC[C@H](CNCc1ccc(-c2ccccc2)cc1)N1C[C@H](c2ccccc2)N(CCc2ccc(Cl)c(Cl)c2)C(=O)C1=O)Cc1ccc(-c2ccccc2)cc1 | / | -0.3 | 22.4µM* | ?
COc1ccccc1CCC(=O)Nc1ccc(S(=O)(=O)Nc2nccs2)cc1 | 11.3 | / | / | -0.3%
COc1ccccc1N=C1SCC(=O)N1c1ccccc1OC | -20.0 | 0.5 | 4.47µM* | -1.3%
C=CC[C@H](CC(=O)N(CCO)Cc1ccccc1)C(=O)N[C@H](COC(=O)[C@@H](CC=C)Cc1ccc(F)cc1)C(C)(C)C | 5.8 | / | / | ?
CCN1C(=O)C(CC(=O)Nc2ccc(OC)cc2)N(CCc2ccccc2F)C1=S (stereo not given) | 10.6 | 1.2 | 1.7% | 16.4µM*
CCOC(=O)c1ccccc1NC(=O)c1cn(-c2ccc(OC)cc2)c(=O)c2ccccc12 | -6.9 | -8.3 | -28.6% | 6.51µM*
S=C(NCCCc1cnc[nH]1)NCCCN(Cc1ccc(Cl)cc1)c1cc(-c2ccccc2)ccn1 | -24.2 | / | / | /
CN1CCN(C(c2ccc(Cl)cc2)c2cc(Cl)c3cccnc3c2O)CC1 (stereo not given) | 11.1 | -5.6 | 79.4µM* | 20.6%
CCNC(=O)CCSc1nc(C)cc(C)n1 | -3.8 | 1.1 | 31.6µM* | 27.9%
CC(C)(C)OC(=O)N1CCN(C(=O)c2ncn(Cc3ccccc3)c2C(=O)N2CCN(C(=O)OC(C)(C)C)CC2)CC1 | 16.6 | / | / | 9.7%
CCCCCCCCCCOC(=O)NC1CCS(=O)(=O)C1 (stereo not given) | -21.9 | 0.5 | -0.4% | 23.1µM*
C[C@]12c3[nH]c4ccc(Cl)cc4c3CCN1C(=O)[C@@H](CC(=O)NCc1cccc(C(F)(F)F)c1)C[C@@H]2C(=O)N1CCOCC1 | 2.0 | / | / | 23.1µM*
CN(C)/C=C1\C(=O)ON=C1c1ccccc1 | 5.8 | 6.2 | 9.9% | -6.7%
Cc1cccc(C(=O)NC(=S)NNC(=O)c2cccs2)c1 | -14.1 | -14.6 | 1.0% | 20.6µM*
COc1ccc(C(CNC(=O)CN(C)S(=O)(=O)c2ccc(C)cc2)N2CCCC2)cc1 (stereo not given) | -10.1 | / | / | -14.4%
COc1ccccc1C(=O)N1CCN(CCNC(=O)C(=O)Nc2ccc(Br)c(C)c2)CC1 | 33.9 | / | -3.1% | ?
CCCCc1nc2ccccc2c(NC(=O)CN(CC)CC)c1CCC | 3.4 | 1.9 | ? | ?
O=[N+]([O-])c1cccc(-c2cc(-c3cc(Br)ccc3O)[nH]n2)c1 | 28.5 | 0.8 | ? | 16.4µM*
CC1CCN(c2nc3c(c(=O)n(C)c(=O)n3C)n2CCSc2nc3ccccc3s2)CC1 | -0.1 | -0.7 | -15.8% | 23.1µM*
C=CCc1c(C)nc(-c2ccccc2)nc1N/N=C(\C)c1ccccc1 | -4.9 | 0.3 | 44.7µM* | ?
CN(CC(=O)Nc1ccc(F)cc1)C(=O)c1ccc(N2C(=O)CCC2=O)cc1 | 9.4 | / | / | 11.2%
CCN(C(=O)COC(=O)CNC(=O)c1ccc(Cl)cc1Cl)c1c(N)n(Cc2ccccc2)c(=O)[nH]c1=O | -25.1 | / | / | 2.6%
SMILES | Giardia killer | FBPA coupling cs | Sfp inh | ELG1 DNA repair
NC(=O)CC(NC(=O)c1cccc(Br)c1)c1ccc(NC2CCCCCCCCCCC2)c([N+](=O)[O-])c1 (stereo not given) | -10.3 | -1.2 | -3.7% | -17.1%
CC(OC(=O)c1cccc(S(=O)(=O)N2CCN(C)CC2)c1)C(=O)Nc1ccc(C(N)=O)cc1 (stereo not given) | 24.2 | / | / | 20.4%
Cc1cccc(Oc2nc(-c3ccccn3)nc3ccccc23)c1 | -6.3 | 0.9 | 70.8µM* | ?
CCc1nnc(N/N=C/c2cc(Br)c(O)cc2O)n1N | -17.3 | -12.3 | 50.1µM* | -15.8%
CCN(CC)CC(=O)N1CCCC(N2CCN(c3cccc(C(F)(F)F)c3)CC2)C1 (stereo not given) | 2.1 | 4.2 | 9.2% | 0.5%
O=c1cc(O)nc(-c2ccccc2)s1 | -10.9 | 2.9 | 12.6µM* | 1.7%
CC(=O)c1ccccc1NC(=O)COC(=O)/C(=C/c1ccccc1)n1nnnc1C | 7.2 | / | 2.0% | ?
Cc1cc(Cn2nc(-c3ccccc3)cc2C(=O)NCc2cccc(Br)c2)on1 | 9.1 | / | / | ?
CC1CCN(C(=S)c2ccc(O)cc2)CC1 | -6.7 | -1.4 | 56.2µM* | 13.3%
O=C(NCc1ccco1)c1ccc2c(=O)n(Cc3ccco3)c(SCC(=O)N3CCCC3)nc2c1 | 6.0 | 4.6 | 39.8µM* | ?
Cc1sc2c3ccsc3ccc2[n+]1C | 9.3 | -2.2 | 3.55µM* | -0.8%
CC(=O)Nc1ccc(S(=O)(=O)NCCSCc2c(Cl)cccc2Cl)cc1 | 17.5 | 2.2 | 1.3% | 23.1µM*
CCCc1cc(=O)[nH]c(SCC(=O)NC2CCCc3ccccc32)n1 (stereo not given) | -10.9 | -38.1* | 16.5% | -7.0%
Cc1cccc(C(=O)n2c(=S)nc3ccccn32)c1 | ? | 1.5 | 39.8µM* | ?
O=C(O)C1C2C=CC(C2)C1C(=O)Nc1cccc(F)c1 (stereo not given) | 8.9 | 3.6 | 8.7% | 3.3%
N#Cc1c(N2CCCC2)nc(N)c2c(N)nc(N3CCCC3)cc12 | -6.2 | -36.2* | -13.6% | ?
O=C(O)c1cc(N(Cc2ccccc2O)Cc2ccccc2O)ccc1O | 7.5 | -14.8 | 56.2µM* | /
Cn1c(CCC(=O)Nc2ccc(F)cc2)nc2cc(S(=O)(=O)N3CCOCC3)ccc21 | 10.1 | / | / | 2.0%
Cc1ccc(NS(=O)(=O)c2cc(C(=O)Nc3cccc([N+](=O)[O-])c3)ccc2C)cc1 | -23.6 | -7.9 | 16.6% | ?
CNC(=O)NC(=O)CN1C(=O)NC2(CCOc3ccccc32)C1=O (stereo not given) | -15.7 | 0.8 | 6.3% | 11.0%
COc1cc(NC(=O)c2cnc(N)s2)cc(C(=O)Nc2cccc(C(F)(F)F)c2)c1 | -3.4 | 0.4 | 4.4% | 0.0%
Oc1cccc(-c2nc3c4c(ncn3n2)-c2ccccc2CC42CCCC2)c1 | 16.0 | -2.8 | 3.5% | 8.2µM*
CCC1=C/C(=C/N(C)c2ccccc2)C(=O)S1 | -6.7 | -0.5 | 50.1µM* | ?
CC(C)CN(C(=O)COC(=O)c1cc2ccccc2cc1O)c1c(N)n(Cc2ccccc2)c(=O)[nH]c1=O | 2.6 | / | / | /
O=C(c1cccc(F)c1)N1CCN(C(=O)C(c2ccccc2)c2ccccc2)CC1 | 10.8 | 1.7 | 9.8% | -15.2%
O=C(NCCCN1CCCC1=O)c1cccc(S(=O)(=O)N2CCN(c3ccc(F)cc3)CC2)c1 | 2.1 | / | -0.9% | ?

Compound activity as filed in PubChem.
